# Reference: PubChem BioAssay AID623959 (National Center for Advancing Translational Sciences (NCATS), 2012)
# In all, about 1,400 compounds went through this assay and fewer than 10 were called active. Another 8% or so got no clear call; they are omitted. The list is a sample of the results. Unmarked numbers belong to inactive results. The call rests on the fitted dose curve; in most records, active means well fitted curve in the direction sought with a large enough effect; inconclusive means small, poorly fitted or top-dose-only effect, or another doubt; inactive means no such curve, though single readings can be large or run the other way.
# Molecular target: Transient receptor potential cation channel subfamily V member 1 (Homo sapiens) (UniProt Q8NER1)
# Sequence (Q8NER1 whole entry, looked up): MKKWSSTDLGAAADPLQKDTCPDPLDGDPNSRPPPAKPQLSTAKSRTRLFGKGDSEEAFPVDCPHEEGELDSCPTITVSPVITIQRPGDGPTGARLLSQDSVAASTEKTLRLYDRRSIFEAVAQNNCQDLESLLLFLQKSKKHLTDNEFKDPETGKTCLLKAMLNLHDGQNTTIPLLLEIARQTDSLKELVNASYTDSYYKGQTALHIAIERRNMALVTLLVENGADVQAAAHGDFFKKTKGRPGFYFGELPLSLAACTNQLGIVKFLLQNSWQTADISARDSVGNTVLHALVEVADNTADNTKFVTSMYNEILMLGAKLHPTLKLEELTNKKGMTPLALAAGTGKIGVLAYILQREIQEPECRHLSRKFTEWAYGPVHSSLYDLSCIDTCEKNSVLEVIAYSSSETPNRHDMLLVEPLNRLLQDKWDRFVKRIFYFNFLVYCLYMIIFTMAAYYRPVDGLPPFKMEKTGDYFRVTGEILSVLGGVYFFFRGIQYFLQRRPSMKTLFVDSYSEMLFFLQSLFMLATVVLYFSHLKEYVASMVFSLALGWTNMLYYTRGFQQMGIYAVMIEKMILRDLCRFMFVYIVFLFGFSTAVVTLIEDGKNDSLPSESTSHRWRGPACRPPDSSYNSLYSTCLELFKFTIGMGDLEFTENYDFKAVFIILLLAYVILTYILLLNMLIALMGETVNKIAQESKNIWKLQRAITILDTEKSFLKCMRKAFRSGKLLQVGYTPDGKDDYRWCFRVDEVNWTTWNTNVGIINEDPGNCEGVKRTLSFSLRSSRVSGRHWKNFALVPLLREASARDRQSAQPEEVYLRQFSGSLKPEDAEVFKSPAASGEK
# Assay: qHTS Assay for Compounds that Act as Potentiators of the Vanilloid Receptor 1: Hit Validation; on activity change, positive = potentiation: % of control where 0% means no effect
# Conditions: TRPV1-expressing cells, Fluo-8 calcium influx, capsaicin EC20; series mostly up to 42.1 µM; activity change, positive = potentiation: at the top concentration
# From the text: The transient receptor potential ion channel, family V, number 1, (TRPV1) is one of the most important molecular transducers of painful stimuli and a potential target for analgesic drug development. Although recent clinical trials with orthosteric antagonists have not produced a successful drug because of a hyperthermia side effect and their tendency to block thermal noxious pain, this ion channel is undeniably well placed in the pain pathway, and the idea of blocking pain signals before they enter the CNS is an excellent concept and of proven efficacy when TRPV1 agonists are used. We propose a new approach involving allosteric modulation to impose an activity-dependent constraint within the context of inflammation and tissue damage that would alter the responsiveness of the channel in a way that an orthosteric vanilloid antagonist cannot achieve. We believe that the allosteric modulator approach has not been explored for this target. The main goal of this proposal is to identify additional, new, potent allosteric modulators of TRPV1 that can be used to investigate TRPV1 function. Our recent report provides evidence of proof of concept, but the compounds are just at the edge of utility in terms of potency. […] The question of whether they can be used as analgesic agents is complex, but if suitable compounds are identified then testing for analgesic properties will be conducted. Compounds identified as agonists were re-tested in the primary screen for hit validation. NIH Chemical Genomics Center [NCGC] NIH Molecular Libraries Probe Centers Network [MLPCN] MLPCN Grant: MH089480 Assay Submitter (PI): Michael Iadarola, National Institute of Dental and Cranofacial Research
# Upon TRPV1 activation in TRPV1 cells, the channel opens and extracellular cations flow through the channel into the cytosol. A calcium binding dye (Fluo-8) becomes fluorescent when bound to calcium. This dye is pre-loaded into cells and is used as a marker for calcium influx. The amount of accumulated calcium is precisely quantified using the FDSS kinetic reader and the calcium dye. For the HTS assay, freshly prepared cells are plated at a density of 2000/well in 3 ul medium in 1536-well plates and cultured overnight at 35.5C. Cells will be loaded with 1 ul of the homogeneous calcium dye (ABD Bioquest) at room temperature for 40 to 90 minutes. Plates will be loaded into the FDSS kinetic reader and a 1 sec / cycle for 10 second baseline signal will be measured. Compound library will then be added with a pintool at 23 nl and measured kinetically for 3 minutes. This portion of the read is considered the agonist portion of the screen. Following the 3 minutes of incubation, an on board pipettor will deliver 1 ul of capsaicin for a final concentration equal to the EC20. Signal will be measured kinetically for an additional 2 minutes. This portion of the read is considered the allosteric enhancer portion of the screen. The FDSS reader has a standard filter set capable of measuring calcium bound Fluo-8 (ex=480 and em=520 nm).
# Potency means the concentration at half of the fitted maximal effect.
SMILES,"activity change, positive = potentiation",Potency
C=CCOc1c(Br)cc(CNc2ccc3[nH]c(=O)[nH]c3c2)cc1OCC,-25.8%,–
COc1ccc(CNC(=O)CCSc2ccc(F)cc2)cc1OC,-34.4%,–
CCC(=O)N(CCc1ccccc1)Cc1cc2cccc(C)c2[nH]c1=O,-38.2%,–
COc1ccc(C(=O)NC(CC(C)C)C(=O)O)cc1OC (centres undefined),3.51%,–
COCCNC(=O)CSc1nc2ccccc2c(=O)n1CC1CCCO1 (centres undefined),0.611%,–
Cn1cccc1C(=O)NC(=O)COC(=O)c1cc([N+](=O)[O-])ccc1Cl,8.04%,–
N#Cc1ccccc1N1CCN(C(=O)c2ccc(NC(=O)c3ccc(Br)o3)cc2)CC1,-2.51%,–
CN(c1ccccc1)S(=O)(=O)c1ccc(Cl)c(C(=O)NCCc2c[nH]c3ccccc23)c1,-6.03%,–
COc1ccc(C(=O)N/N=C/c2ccc(OC)c(CSc3ccccn3)c2)cc1,6.12%,–
Cc1nc(Nc2cccc(Cl)c2)c2oc3ccccc3c2n1,-38.3%,–
CCOC(=O)C(Cc1ccccc1)C(=O)Nc1cccc(C)c1 (centres undefined),-5.17%,–
COc1ccc(NC(=O)c2ccc(Br)c(S(=O)(=O)N3CCOCC3)c2)cc1,-24.8%,–
CCOC(=O)[C@H]1[C@H]2COc3ccc(Cl)cc3[C@@H]2N2C(=O)c3ccc(C)cc3NC(=O)[C@@]12C,-38.4%,–
COc1ccc(-c2cn3cc(C)ccc3n2)cc1OC,-5.92%,–
CCCCC(=O)Nc1ccc(C(=O)Nc2ccc(S(=O)(=O)N3CCCC3)cc2)cc1,-8.84%,–
Cc1[nH]c2ccccc2c1CCN(Cc1cccnc1)C(=S)Nc1ccc(F)cc1,-6.06%,–
O=[N+]([O-])c1ccc(O)c(/C=N/Nc2ccccc2[N+](=O)[O-])c1,8.79%,–
Cc1cc(C)c(C#N)c(Cl)n1,-10.6%,–
CC(C)NC(=O)C1CC=CCC1C(=O)O (centres undefined),-2.64%,–
CCc1ccc(/C=N/NC(=O)c2c[nH]c3ccccc23)s1,-39%,–
Cn1nc(C(C)(C)C)cc1C(=O)NCc1ccc(N2CCCC2=O)cc1,-1.47%,–
NNC(=O)C1COc2cc3ccccc3cc2O1 (centres undefined),-31.3%,–
O=C(Nc1ccccc1)Nc1nnc(SCc2ccc(Cl)cc2)s1,13.8%,–

SMILES,"activity change, positive = potentiation",Potency
COCCNC(=O)c1cccc(OC2CCN(Cc3cccc(C(C)=O)c3)CC2)c1,-4.75%,–
CCc1cccc(C)c1NC(=S)N(CCCN1CCN(C)CC1)Cc1cccs1,-8.28%,–
COc1ccc(Cc2c(N)nc(C)nc2N)cc1,-6.3%,–
COc1ccc(Nc2nc(C)nc3c2oc2ccccc23)cc1,-37.7%,–
CCCCn1c(=O)[nH]c(=O)c2c1nc(-c1ccc(OC)c(Br)c1)n2CC(C)C,-3.67%,–
CCNC(=O)NC(=O)C(C)OC(=O)c1cccn1C (centres undefined),-7.78%,–
N#C/C(=N\Nc1ccc([N+](=O)[O-])cc1)C(=N)N1CCOCC1,-13.4%,–
C(=N\Nc1nn2cnnc2c2ccccc12)/c1ccco1,-9.75%,–
CCc1ccc(NC(=O)c2ccc(S(=O)(=O)NCc3cccnc3)cc2)cc1,-35.4%,–
CCOC(=O)C(C(=O)OCC)c1cc(Br)c2noc3c2c1C(=O)c1ccccc1-3,–,3.6 µM (active)
Nn1c(Cc2ccccc2)nc2cc(Cl)ccc2c1=O,-8.59%,–
CCN(CC(=O)Nc1ccccc1OC)CC(=O)Nc1sccc1C#N,5.9%,–
CC(=O)c1cc(-c2ccc(F)cc2)n(CCC(=O)Nc2cccnc2)c1C,-38.3%,–
CC(=O)c1ccc(Nc2ncnc3c2oc2ccccc23)cc1,-38.7%,–
COc1cc(OC)c(NC(=O)CCc2nc(-c3ccc(C)cc3)no2)cc1Cl,-4.21%,–
CCN(c1ccccc1)S(=O)(=O)c1ccc2c(c1)N(C(C)=O)CCO2,-20.4%,–
O=S(=O)(c1ccc2c(c1)OCCO2)N1CCN(c2cccc(Cl)c2)CC1,4.01%,–
CC(C)(C)C(=O)NNC(=O)c1ccc(Oc2cc(Cl)cc(Cl)c2)o1,0.968%,–
Cc1nnc(SCC(=O)N(C)CC(=O)Nc2ccc(F)cc2)n1Cc1ccccc1,-5.01%,–
CC(=O)Nc1cccc(NC(C)=O)n1,-5.38%,–
COc1ccc(S(=O)(=O)N2CCCC2)cc1C(=O)O,-4.69%,–
CCc1ccc(NC(=O)C2CCCN(S(=O)(=O)c3c(C)[nH]c(=O)[nH]c3=O)C2)cc1 (centres undefined),-5.4%,–
COc1ccc(Cn2nc(-c3ccccc3)c(N3CCCCC3)cc2=O)cc1,-39.1%,–

SMILES,"activity change, positive = potentiation",Potency
CCN(CC)CCN(Cc1cc2cc(C)ccc2[nH]c1=O)C(=O)Nc1ccccc1OC,-7.28%,–
CCc1ccc(OCCCC(=O)NCc2ccccc2)cc1,-4.09%,–
Cc1ccc(NC(=O)c2cc(S(=O)(=O)N3CCOCC3)ccc2F)c(C)c1,-31.2%,–
COc1ccccc1Nc1ncnc2c1cnn2-c1cccc(C)c1,-37.7%,–
Cc1ccc(NCc2n[nH]c(=S)n2-c2ccccc2)c(C)c1,9.07%,–
CCCN1C(=O)/C(=C/c2ccncc2)SC1=S,-8.91%,–
CC1CC(C)CN(C(=O)c2cc(S(=O)(=O)N3CCCCC3)ccc2Cl)C1 (centres undefined),-37.9%,–
CS(=O)(=O)N1N=C(c2cccs2)CC1c1ccc(Cl)o1 (centres undefined),0.108%,–
CSCCCN1CC[C@@H](N2CCN(c3ccccc3F)CC2)[C@H](O)C1,12.5%,–
COC(=O)[C@H](C)NC(=O)c1cc2c(cn1)[nH]c1ccccc12,11%,–
CC(C)Oc1ccc(NC(=O)c2ccncc2)cc1,-33.9%,–
Cn1c(=O)c2c(-c3ccccc3F)c3c(nc2n(C)c1=O)-c1ccccc1C3O (centres undefined),-24.5%,–
CN(Cc1c(O)ccc2c1oc(=O)c1ccccc12)C1CCCCC1,-11.4%,–
Cc1ccc(NC(=O)CCS(=O)(=O)c2ccc3c(c2)NC(=O)C(C)S3)cc1Cl (centres undefined),1.02%,–
COc1ccc(C2=NCCn3nc4ccccc4c32)cc1,5.29%,–
COc1ccc2c(c1)C(c1ccc(Cl)cc1)NC(=O)C2 (centres undefined),-5.08%,–
CSCCC(NC(=O)c1ccc(Cl)cc1)C(=O)NC(C)(C)C (centres undefined),-9.12%,–
CCOc1ccc(-c2cccc(NS(=O)(=O)c3cc([N+](=O)[O-])ccc3Cl)c2)nn1,2.27%,–
Cc1nc(C(F)(F)F)ccc1C(=O)Nc1ccc(C(F)(F)F)cn1,-36.1%,–
Cc1ccc2c(c1)[C@H]1[C@H](CO2)[C@H](c2ccccc2)[C@]2(C)C(=O)Nc3cc(Cl)ccc3C(=O)N12,3%,–
CCCCOc1ccc(C(=O)Nc2cccc(-n3cnnn3)c2)cc1OC,-34.7%,–
Cc1cccc(NCc2cc(Cl)cc(Cl)c2O)n1,-19.8%,–
Cc1ccc(S(=O)(=O)NCC(c2cccnc2)N2CCOCC2)cc1 (centres undefined),-3.52%,–
